Results on 14 compounds are retold here after PubChem BioAssay (NCI).

Values joined by “and” are separate entries in the source; they are usually repeats but may differ in a detail not shown here. Identical values can stand only once. Compounds without any hit were thinned out: in the full panel of roughly 79,000, 15% have a hit. More than one record can exist for a structure, and the calls need not agree. Active and inactive are the calls of the source. Cut-off read from the data, not from the text of the source: active = growth inhibition above about 70%; inactive = the rest.

This experiment in a line: NCI Yeast Anticancer Drug Screen. Data for the sgs1 mgt1 strain (AID 161).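 Note: 0% = growth of cultures given vehicle only.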 The following applies: S. cerevisiae sgs1 mgt1 strain, stronger effect = higher value. Here is the method: Growth inhibition of yeast strains with defined genetic alterations is measured as a screen for potential anti-cancer activity. Selected strains with alterations in DNA damage repair or cell cycle control were exposed to compounds and growth inhibition was measured relative to vehicle treated controls. The strain used in this assay is sgs1 mgt1

The mark [1] stands for this setting: at 5.0 µM (retest, dose inferred, filed as 0.5).
[2] abbreviates: at 50.0 µM (retest, dose inferred, filed as 5.0).

In the case of `CC(=O)OC(OC(C)=O)c1c2ccccc2cc2ccccc12`, the growth inhibition is 27% (inactive) under setting [1], 97% (active) under setting [2] and 88.9% (active) (at 50.0 µM).
For the compound `O=C(O)CSCc1ccc(Cl)cc1`, the growth inhibition under setting [1] was 2% (inactive), the growth inhibition under setting [2] was 1% (inactive) and the growth inhibition (at 50.0 µM) is -9.3% (inactive).
With `O=c1cc[nH]c2ccccc12`, the growth inhibition under setting [1] was 16% (inactive); the growth inhibition under setting [2] was 64% (inactive); the growth inhibition (at 50.0 µM) is -6.85% (inactive) and 7.5% (inactive).
For `Nc1cc2ccccc2c2c1ccc1ccccc12`, the growth inhibition under setting [1] was -66% (inactive) and 14% (inactive); the growth inhibition under setting [2] is -18% (inactive) and 64% (inactive); the growth inhibition (at 50.0 µM) is 97.8% (active) and 92.5% (active).
Turning to `CCOCc1ccccc1C(O)(c1ccc(OC)cc1)c1ccc(OC)cc1`, the growth inhibition under setting [1] is 6% (inactive) and -2% (inactive); the growth inhibition under setting [2] is 10% (inactive) and 21% (inactive); the growth inhibition (at 50.0 µM) is 60.5% (inactive) and 77.2% (active).
On to `O=C(OC(=Nc1ccccc1)N(c1ccccc1)c1ccccc1)c1ccccc1`, for which the growth inhibition reads like this: under setting [1], -7% (inactive); under setting [2], 40% (inactive); (at 50.0 µM) 12.7% (inactive) and -15.7% (inactive).
For `Cc1ccc(CC(=O)c2c(C)[nH]c3ccccc23)cc1C`, the growth inhibition reads like this: under setting [1], 11% (inactive); under setting [2], 11% (inactive); (at 50.0 µM) 98.5% (active).
For the compound `CC(=O)OC1OC(CI)C(OC(C)=O)C(OC(C)=O)C1OC(C)=O` (configuration not stated), the growth inhibition was -3% (inactive) under setting [1]; 19% (inactive) under setting [2]; 4.55% (inactive) and -11.6% (inactive) (at 50.0 µM).
In the case of `c1ccc(-c2nc3ccccc3[nH]2)cc1`, the growth inhibition by setting is: under setting [1], -11% (inactive); under setting [2], 29% (inactive); (at 50.0 µM) -8.85% (inactive) and 1% (inactive).
With `CCCCCCCCCCCC(=O)CN1CCOCC1`, the growth inhibition by setting is: under setting [1], 47% (inactive); under setting [2], 99% (active); (at 50.0 µM) 61.9% (inactive).
In the same order, the values of `O=[N+]([O-])c1ccc2ccccc2c1O` are 5% (inactive), 97% (active) and 95.7% (active).
In the same order, the values of `COc1cc(/C=C/C(=O)NCCCCN=[N+]=[N-])ccc1OCc1ccccc1` are -7% (inactive), 1% (inactive) and 27.4% (inactive).
`COC(=O)[C@]1(C)CCC[C@]2(C)c3ccc(C(C)C)cc3CC[C@@H]12`: the growth inhibition reads like this: under setting [1], -8% (inactive); under setting [2], 74% (active); (at 50.0 µM) 13.8% (inactive) and 99% (active).
With `CCCCCCCCCCCCCCCC(=O)NCC[N+](C)(C)C`, the growth inhibition by setting is: under setting [1], 50% (inactive); under setting [2], 99% (active); (at 50.0 µM) 99.8% (active).
